Screening results from PubChem.
TRHR ag – agonists of human TRH receptor; AID 493084; 360,000 tested, 0.18% active; activation, % at 2 µM; TRHR cells, calcium flux fluo-8, FDSS agonist mode; P34981; further: 0% is about no effect
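TRHR-expressing cells, plated overnight in medium with 10% serum, were loaded with fluo-8 calcium dye at room temperature. After a 10 s baseline, library compound was pin-added and calcium release was recorded kinetically (ex 480/em 530) as agonist response.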
TRHR PAM – TRH receptor (human) allosteric enhancement | TRHR cells, fluo-8 calcium fluorescence, EC20 TRH enhancement | AID 493056 | 360,000 tested, 0.66% active | P34981 | enhancement, % at 2 µM; in the data active means enhancement above about 30%; further: 0% is about no effect
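TRHR-expressing cells loaded with fluo-8 calcium dye were read kinetically (ex 480/em 530) during compound addition, then stimulated with an EC20 of TRH (10 nM final). Enhancement of the Gq-mediated intracellular calcium response was scored.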
D1 antagonist – human D1 dopamine receptor antagonism; HEK293 TREx D1 cells, calcium flux, dopamine EC80; active compounds read low; activity change, negative = inhibition, % at 10 µM; 360,000 tested, 3.2% active; AID 504652; in the data active means activity change below about -30%; further: on the % scale 0 is the no-effect control and ±100 the full control effect
Target sequence (P21728 whole entry, looked up): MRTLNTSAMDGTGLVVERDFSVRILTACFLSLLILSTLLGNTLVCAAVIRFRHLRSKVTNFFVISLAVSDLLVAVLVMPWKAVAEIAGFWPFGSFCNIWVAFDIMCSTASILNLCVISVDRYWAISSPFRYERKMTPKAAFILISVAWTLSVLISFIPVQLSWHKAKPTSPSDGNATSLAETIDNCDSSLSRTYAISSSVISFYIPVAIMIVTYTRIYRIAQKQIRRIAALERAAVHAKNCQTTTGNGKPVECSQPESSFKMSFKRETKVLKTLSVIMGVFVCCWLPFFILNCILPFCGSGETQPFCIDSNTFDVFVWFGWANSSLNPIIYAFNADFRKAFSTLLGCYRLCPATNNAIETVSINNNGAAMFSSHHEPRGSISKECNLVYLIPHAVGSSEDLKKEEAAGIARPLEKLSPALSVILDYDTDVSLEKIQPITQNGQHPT
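Calcium flux readout: force-coupled, inducible Hek293 Trex D1 line, cells induced overnight at 30 C with tetracycline, dye-loaded 30–90 min at RT. Antagonism scored against EC80 dopamine challenge given 180 s after compound.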
D1 PAM – potentiators of human D1 dopamine receptor; P21728; HEK293 TREx D1 cells, calcium flux, dopamine EC20 potentiation; potentiation, % at 10 µM; 360,000 tested, 0.036% active; in the data active means potentiation above about 30%; further: 0% is about no effect
D1 agonist – activates the human D1 dopamine receptor; P21728; activation, % at 2 µM; AID 504660; HEK293 T-REx D1 cells, calcium flux, agonist mode; 360,000 tested, 1% active; further: 0% is about no effect
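Agonism was scored from calcium flux recorded over 180 s (1 read/s) after pintool compound addition, following a 10-cycle baseline. Cells were inducible force-coupled HEK293 TREx D1, plated overnight at 30 C and loaded with no-wash calcium dye.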
The depositor's hits bear a star; nt = no result given; ! = not active in a repeat. Shown are actives, neighbours in structure and some others; about 4.7% of the full set was active somewhere. Unless noted, no stated cut-off is given here; in the data, active means activation above about 30%; inactive means the rest.

SMILES | TRHR ag | TRHR PAM | D1 antagonist | D1 PAM | D1 agonist
CCCS(=O)(=O)N1CCCC(C(=O)NCCCN2CCN(c3ccccc3F)CC2)C1 (configuration not stated) | 0 | 9 | -38* | -6 | 2
CCOC(=O)CC(=O)CSc1nc2c(sc(=S)n2-c2ccccc2)c(=O)[nH]1 | 0 | -6 | -3 | -3 | 2
O=C(NCc1ccccn1)c1n[nH]c(=O)c2ccccc12 | 0 | 16 | 12 | -1 | 6
CCO[C@@H]1OC(C(=O)NC2CC2)=C[C@H](c2ccc(Br)cc2)[C@H]1CCCO | 0 | -1 | 11 | 3 | 3
Cc1ccc2nc(/C(C#N)=C/c3cn[nH]c3-c3ccc(F)cc3)[nH]c2c1 | 0 | -6 | -45* | -1 | 1
Cc1[nH]c2ccc(-c3n[nH]c(=S)n3Cc3ccccc3)cc2c1C | 2 | 4 | -32* | -6 | 7
O=c1[nH]c(=O)n(Cc2ccccc2)c2nc(-c3cccs3)n(CCO)c12 | 0 | -4 | 2 | -4 | 0
Cc1nnc(C)n1/N=C/c1c(O)ccc2ccccc12 | 1 | 3 | -7 | -1 | 2
CCN(CC)c1ccc2cc(C(=O)Nc3ccccn3)c(=O)oc2c1 | 37* | -8 | -6 | 2 | 30
CCN(C(=O)CCS(=O)(=O)c1cccc2nsnc12)c1cccc(C)c1 | 0 | 2 | -57*! | -4 | 0
O=c1c2ccccc2sn1-c1ccc(F)cc1 | 10 | 19 | -44* | -6 | 65*
CCN(CC)S(=O)(=O)c1ccc2c(c1)N(CC(=O)NCCCN1CCN(c3cc(C)ccc3C)CC1)C(=O)CO2 | 0 | -1 | -13 | 0 | 13
O=C(c1ccc(Cl)c(S(=O)(=O)N2CCOCC2)c1)N(Cc1ccco1)Cc1cccs1 | 0 | -4 | -1 | -5 | 4
O=C(NCCSCc1ccco1)Nc1ccc(Cl)cc1 | 0 | -7 | -30* | -6 | 6
CCOC(=O)c1c(NC(=O)C2COc3ccccc3O2)sc2c1CCN(Cc1ccccc1)C2 (configuration not stated) | 5 | -1 | -12 | -7 | 7
CC(=O)c1ccc(S(=O)(=O)Nc2ccc(-c3ccc(N4CCCCC4)nn3)cc2)cc1 | 0 | 31* | -14 | -3 | 6
Cn1c(SCC(=O)NCC2CCCO2)nnc1-c1ccc(S(=O)(=O)N2CCCC2)cc1 (configuration not stated) | 0 | 38* | 8 | 0 | 3
CCN(c1ccccc1)S(=O)(=O)c1ccc(C(=O)Oc2ccc(C(C)=O)cc2)cc1 | 1 | -6 | -38* | -9 | 24
C#CCOCCOCCOCCNc1nc(N2CCN(C(=O)CCCCCCCCCCNC(=O)[C@H]([C@@H](C)CC)n3cc(CCCCN=C(N)N)nn3)CC2)nc(N2CCN(C(=O)CCCCCCCCCCNC(=O)[C@H](CCCN=C(N)N)n3cc(C[C@@H](C)CC)nn3)CC2)n1 | 0 | -1 | 18 | -10 | 2
CCN1C(=O)/C(=C/C=C2/Sc3ccccc3N2CCO)SC1=S | 8 | 8 | 7 | 2 | 32*
CCN(CC)CCCn1c(C)cc2c(c1=O)C(c1ccccc1)C(C#N)=C(N)O2 (configuration not stated) | 0 | 3 | -23 | -7 | 0
COc1ccccc1-n1c(SCC(=O)N(C)C2CCS(=O)(=O)C2)nc2ccccc2c1=O (configuration not stated) | 0 | -1 | -14 | 0 | 2
O=C(O)COc1ccccc1/C=N/NC(=O)Cc1ccccc1 | 1 | 3 | 6 | -2 | 1
Cc1cc(/C=C2/NC(=O)N(Cc3ccccc3F)C2=O)c(C)n1-c1ccccn1 | 0 | 3 | -43* | -3 | 2
COc1cccc(CNC(=O)c2ccc(-c3nc(CS(=O)c4ccccc4)c(C)o3)cc2)c1 (configuration not stated) | 0 | -4 | -6 | 0 | 1
SMILES | TRHR ag | TRHR PAM | D1 antagonist | D1 PAM | D1 agonist
CS(=O)(=O)N1CCN(c2ccccc2NC(=O)Nc2cccc(Cl)c2)CC1 | 1 | -2 | -16 | 2 | 0
O=C1CCCc2ccccc2N1Cc1ccc(Cl)cc1Cl | 0 | 0 | 61 | -3 | 34*
Cc1c(C(=O)Nc2ccc(F)cc2)oc2ccc(S(=O)(=O)N3CCCCCC3)cc12 | 0 | -1 | 7 | -1 | 2
Cc1ccc(/C=C/C(=O)OCC(=O)Nc2ccccc2Sc2ccccc2)cc1 | 2 | -14 | -11 | -3 | 32*
Fc1ccc(NC(=S)N2CCN(c3cccc(C(F)(F)F)c3)CC2)cc1 | 0 | 1 | -38* | -10 | 10
CCOC(=O)NC(=O)c1cn(Nc2ncc(Cl)cc2C(F)(F)F)c(=O)[nH]c1=O | 0 | 3 | -44* | -2 | 2
CSc1cccc(NC(=O)C2CCCN(S(=O)(=O)c3ccc4c(c3)CCCN4C(C)=O)C2)c1 (configuration not stated) | 0 | -1 | -32* | -1 | 0
Cc1cc(NC(=O)CCC(=O)N(CCC(C)C)C(C(=O)NCC2CCCO2)c2ccccc2C)no1 (configuration not stated) | 0 | -4 | 4 | -2 | 1
CCCc1cc(=O)oc2cc(C)cc(OCC(=O)N3CCC(C(=O)O)CC3)c12 | 0 | 2 | -64* | -3 | 1
COc1cccc(N2CCN(C(=O)C3CCCN(S(=O)(=O)c4ccc(Br)s4)C3)CC2)c1 (configuration not stated) | -1 | -6 | -15 | -1 | 0
CSc1ccc(CNC(=O)c2cc3c(=O)n(Cc4ccco4)ccc3nc2C)cc1 | -1 | 2 | 6 | -6 | 13
CC(=O)OC1CC(C)N(C(=O)c2ccccc2)c2ccc(C)cc21 (configuration not stated) | -1 | -2 | -5 | 0 | 2
CCOc1ccc(N/N=C(/C#N)C(N)=O)cc1 | 0 | 1 | 16 | -1 | 1
CC(C)OC(=O)c1ccccc1C(=O)c1ccc(N)c([N+](=O)[O-])c1 | 0 | -4 | -34* | -5 | -1
Cc1cc(C(=O)Nc2cccc([N+](=O)[O-])c2C)cs1 | 0 | -4 | 4 | -6 | 1
CCCOc1ccc(CNC(=O)Cn2ncn3c(cc4sc(CC)cc43)c2=O)cc1 | 0 | 8 | 22 | -6 | 4
COc1ccc(Cl)cc1NC(=O)c1cc2nc(-c3ccc(C)cc3)cc(C(F)(F)F)n2n1 | 3 | 4 | 15 | -1 | 0
COCCCNc1oc(/C=C/c2cc(OC)c(OC)c(OC)c2)nc1C#N | -1 | 12 | 2 | -2 | 0
COc1ccc(NC(=O)CN(C)C(=O)c2cc(-c3cccs3)nn2-c2ccccc2)cc1 | 0 | -6 | 12 | -9 | 1
COc1ccc(NC(=O)c2ccc3c(SCC(=O)O)c4c(nc3c2)CCC4)c(OC)c1 | 0 | 4 | -35* | 1 | 2
CCOc1ccc(NC(=O)c2ccc(F)c(S(=O)(=O)N(CC)Cc3ccccc3)c2)cc1 | 0 | -2 | -21 | -1 | 2
Cc1nc(SCC(=O)Nc2ccc(C)c(Cl)c2)cc(-c2ccccc2)n1 | -1 | -6 | -4 | 0 | 0
COc1ccc(-c2nc3ccccc3nc2-c2ccccc2)cc1 | 0 | 9 | 4 | -3 | 3
CCOc1cc2c(cc1C=O)OC(C)C2 (configuration not stated) | 0 | 8 | 2 | 4 | 2
